In the library only some 19% were active in any assay of this set; here they are far more common.
TDP1 cell CPT: qHTS for Inhibitors of human tyrosyl-DNA phosphodiesterase 1 (TDP1): qHTS in cells in presence of CPT | AID 686979, 2013 | 12% of 420,000 active | Potency, µM (titrated, usually from 46.2 µM), inactives show at the highest dose activity change, negative = growth inhibition, most hits filed as inhibitors | chicken DT40 Tdp1-/-;hTDP1 cells + 20 nM CPT, ATP luminescence, 48 h; further: potency means the concentration at half of the fitted maximal effect; nearly all actives have a fitted effect of over 55% in size
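Chicken DT40 Tdp1-/- cells stably complemented with human TDP1 were seeded at 400 cells/well in medium containing 20 nM camptothecin, exposed to pin-transferred compounds, and grown at 37 °C for at least 48 hr. Viability was read as ATP luminescence.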
DT40 TDP1 no CPT: qHTS for Inhibitors of human tyrosyl-DNA phosphodiesterase 1 (TDP1): qHTS in cells in absence of CPT | DT40 Tdp1-/- hTDP1 cells, no CPT, ATP luminescence, 48 h | Potency, µM (top dose mostly 46.2 µM), for inactives: at the highest dose activity change, negative = growth inhibition, most hits filed as inhibitors | 15% of 420,000 active; further: potency means the concentration at half of the fitted maximal effect; nearly all actives have a fitted effect of over 55% in size
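Luminescent ATP content (CellTiter-Glo) served as the growth readout. Knockout chicken DT40 cells expressing human TDP1 were exposed to compounds without camptothecin for a minimum 48 hr at 37 °C.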
HT1080-NT tox: qHTS for induction of synthetic lethality in tumor cells producing 2HG: qHTS for the HT-1080-NT fibrosarcoma cell line; HT-1080-NT fibrosarcoma viability, CellTiter-Glo ATP luminescence, 48 h; Potency, µM (top dose mostly 46.1 µM), for inactives: at the top dose activity, negative = less viability, most hits filed as cytotoxic; 1.6% of 360,000 active; AID 686970, 2013;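 further: NT is the 2HG producing partner of a matched IDH1 knockdown line; potency means the concentration at half of the fitted maximal effect; 0% = DMSO-treated cells and -100% = media-only wells without cells; nearly all actives have a fitted effect of over 55% in size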
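A 48-hour cytotoxicity screen used HT-1080-NT cells plated 2 hours before compound delivery. ATP-based CellTiter-Glo luminescence measured viability, normalized to DMSO and no-cell controls.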
IL1B secr inh: qHTS for Inhibitors of Inflammasome Signaling: IL-1-beta AlphaLISA Primary Screen. THP-1 LPS/ATP IL-1B secretion, AlphaLISA, 16 h; hits give low values. activity change, % at 57.5 µM. 4.7% of 360,000 active. AID 743279, 2014; in the data active means activity change below about -50%; inconclusive means mostly about -30% to -49%
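Secreted IL-1B measured by AlphaLISA bead assay after 16 h compound exposure of THP-1 cells; compounds (final up to 57.5 uM) added 1 h before LPS (250 ng/mL) and ATP (1.25 mM) stimulation; lower signal means less secretion.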
HT1080 IDH1KD tx: qHTS for induction of synthetic lethality in tumor cells producing 2HG: qHTS for the HT-1080-IDH1KD cell line | HT-1080 IDH1 knockdown viability, ATP luminescence, 48 h | Potency, µM (top dose mostly 46.1 µM), for the others: top-dose activity, negative = toxicity, hits mostly cytotoxic | 2% of 360,000 active | AID 686971, 2013;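 further: potency means the concentration at half of the fitted maximal effect; 0% = DMSO wells and -100% = cell-free medium wells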
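Assay cells: HT-1080 with IDH1 knockdown, 750 per well, RPMI/5% FBS. Exposure: 48 h at 37 °C following 2 h pre-incubation. Read: CellTiter-Glo luminescence; fitted concentration-response, curve class assigned.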
The depositor's hits bear a star; i = inactive; ? = inconclusive; · = no result shown; [ ] = another dose, or the depositor's remark. Unless noted, the call rests on the fitted dose curve; in most records, active means well fitted curve in the direction sought with a large enough effect; inconclusive means small, poorly fitted or top-dose-only effect, or another doubt; inactive means no such curve, though single readings can be large; an effect the other way counts as inactive or inconclusive. Unless noted, on the % scale 0 is the no-effect control and ±100 the full control effect.

SMILES | TDP1 cell CPT | DT40 TDP1 no CPT | HT1080-NT tox | IL1B secr inh | HT1080 IDH1KD tx
O=C1c2ccccc2C(=O)N1Cc1nn2c(-c3ccc(Cl)cc3)nnc2s1 | -29% | ? | 1% | 11 | 5%
COc1ccc([N+](=O)[O-])cc1NC(=O)c1ccco1 | 14% | 1% | -20% | -5 | -8%
O=C(NCCc1csc(-c2ccc(F)cc2)n1)c1c(F)cccc1Cl | 23µM* | ? | · | · | ·
COc1cc(C(=O)OCc2cccc(OC)c2OC)ccc1OCC(=O)N1CCOCC1 | -28% | 3% | 9%[9.24 µM] | -16 | 6%
Fc1cccc(CNCC2CCCO2)c1 (configuration not stated) | -7% | -3% | 8% | 3 | 10%
Nc1[nH]c(C(=O)c2ccccc2)c(-c2ccccc2Br)c1C(=O)NCCc1ccc(Cl)cc1Cl | ? | ? | 7% | -11 | 9%
COc1ccc(CN=Cc2[nH]c3ccc(Br)c(Cl)c3c2O)cc1 | ? | ? | ? | 29 | 10µM*
CCc1ccc(-n2nc(C)c3c(C)cc(=O)n(CC(=O)Nc4ccc(C(C)=O)cc4)c32)cc1 | ? | 9.2µM* | · | · | ·
COc1ccc(CCC(=O)Nc2ccc(OC)c(S(=O)(=O)N3CCCCC3)c2)cc1 | ? | -23% | 6% | 1 | 0%
CCNc1nc(NCC)n2c(SC(C(=O)Nc3cc(Cl)cc(Cl)c3)c3ccccc3)nnc2n1 (configuration not stated) | 23µM* | 16µM* | 0% | 38 | 1%
CCOCc1c(C(=O)N2CCN(CCOc3ccc(Cl)cc3)CC2)oc2ccccc12 | ? | 15µM* | ? | ? | -24%
COc1cccc(-c2ccc3ncnc(NCc4cccnc4)c3c2)c1 | 12µM* | ? | · | · | ·
Cc1csc2nc(CCNS(=O)(=O)c3cccs3)cn12 | 12% | -5% | 10% | 14 | -2%
C#CCNC(=O)C1=C[C@@H](c2cn(C(C)=O)c3ccccc23)C[C@@H](OCCCCO)O1 | 0% | ? | 11% | 44 | 8%
Cc1ccc(CNc2ccc([N+](=O)[O-])cc2C(N)=O)cc1 | -24% | -21% | 17% | 7 | 6%
COc1ccc(N2C(=O)c3ccccc3NC(=O)C2C(=O)NCC(C)C)cc1 (configuration not stated) | 9% | 0% | 15% | -12 | 12%
COc1ccc(Cl)cc1S(=O)(=O)Nc1ccc2[nH]c(=O)[nH]c2c1 | 21µM* | 16µM* | · | · | ·
CCN(CC)CCn1c2c(c(SCC(=O)Nc3cccc4ccccc34)nc1=O)CCCC2 | ? | ? | 2% | -66* | -1%
O=C(CSc1ccc2ccccc2c1)Nc1ccncc1 | ? | 15µM* | -23% | 0 | -25%
Cc1ccc(C)c(S(=O)(=O)N2CCCOC2CNC(=O)C(=O)NCCC2=CCCCC2)c1 (configuration not stated) | ? | 23µM* | 6% | 0 | 4%
Cc1ccc(S(=O)(=O)NN2CCCCCC2)cc1 | -1% | -11% | -1% | -2 | 4%
NC(=O)c1ccccc1NC(=O)c1ccccc1Cl | 0% | ? | 1% | -2 | -3%
CCOC(=O)c1ccc(S(=O)(=O)NC2CCC(C)CC2)cc1 (configuration not stated) | 16µM* | 21µM* | -2% | 19 | -5%

From PubChem BioAssay
